Source: PubChem BioAssay
RXFP1 agonist = RXFP1 (human) receptor agonism; 0.3% of 370,000 active; Q9HBX9; HEK293T-RXFP1 cAMP TR-FRET, 30 min; response scale: percent of porcine relaxin response, buffer zero; Potency, µM (doses to about 57.5 µM), for the others: at the highest dose activation, usual class: activators; further: potency means the concentration at half of the fitted maximal effect; on the % scale 0 is the no-effect control and ±100 the full control effect; nearly all actives have a fitted effect of over 60% in size
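HEK293 cells stably expressing RXFP1, treated 30 min at 37C with compounds plus PDE4 inhibitor Ro 20174; cAMP measured by HTRF TR-FRET. Normalized to buffer and 29 nM porcine relaxin; EC50 by Hill fit.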
RXFP1 antagonist = antagonists of human relaxin receptor RXFP1; Q9HBX9; HEK293-RXFP1, relaxin-stimulated cAMP HTRF, 30 min; hits give low values; activity change, negative = inhibition, % at 57.5 µM; 0.59% of 350,000 active; AID 1259400;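 active means activity change of -60% or lower, but not beyond a set lower limit; inconclusive means change between -60% and -40%, or beyond the set limit; inactive means change above -40%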; further: on the % scale 0 is the no-effect control and ±100 the full control effect
gsp ag = gsp mutant agonism; 0.13% of 340,000 active; gsp mutant cells, cAMP HTRF, 30 min; Potency, µM (series often up to 76.9 µM), without a hit: at the highest dose activation (cAMP increase), hits mostly activators; active means well fitted activation curve with a large enough effect; inconclusive means small, poorly fitted or top-dose-only effect, or another doubt; inactive means no such curve, though single readings can be large or run the other way; cell line not stated here;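 further: phosphodiesterase inhibitor Ro 20-1724 added with compounds to block cAMP breakdown; potency means the concentration at half of the fitted maximal effect; nearly all actives have a fitted effect of over 60% in size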
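Cells stably selected in G418 were plated at 2000/well, grown 16-24 hr, then given compounds in DMSO with the PDE inhibitor […] (300 uM solution added) for 30 min at 37C; cAMP was read by HTRF.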
gsp antag = gsp mutant antagonism | 0.4% of 340,000 active | Potency, µM (series often up to 76.9 µM), inactives show at the highest dose activity change, negative = inhibition, hits mostly inhibitors | AID 624288 | gsp-mutant cells, cAMP HTRF, 30 min; calls by dose curve; cell line not stated here;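 further: intracellular cAMP measured with PDE inhibitor Ro 20-1724 present during compound exposure; potency means the concentration at half of the fitted maximal effect; on the % scale 0 is the no-effect control and ±100 the full control effect; nearly all actives have a fitted effect of over 65% in size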
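Cells, 2000/well, grown 16–24 h in DMEM 10% FBS with 0.5 mg/ml G418, then compounds plus […] (300 uM addition stock), 30 min at 37C. cAMP read by HTRF (cAMP-d2 and anti-cAMP antibody-K in lysis buffer) after 30 min RT.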
PTHR1 ag = activates the human parathyroid hormone receptor PTHR1; 0.075% of 410,000 active; Potency, µM (top dose mostly 115 µM), inactives show top-dose activation, actives largely listed as activators; HEK293 GP2 PTHR1 cells, GloSensor cAMP luminescence, 1 h; Q03431; further: potency means the concentration at half of the fitted maximal effect; nearly all actives have a fitted effect of over 55% in size
Target sequence (Q03431 whole entry, looked up): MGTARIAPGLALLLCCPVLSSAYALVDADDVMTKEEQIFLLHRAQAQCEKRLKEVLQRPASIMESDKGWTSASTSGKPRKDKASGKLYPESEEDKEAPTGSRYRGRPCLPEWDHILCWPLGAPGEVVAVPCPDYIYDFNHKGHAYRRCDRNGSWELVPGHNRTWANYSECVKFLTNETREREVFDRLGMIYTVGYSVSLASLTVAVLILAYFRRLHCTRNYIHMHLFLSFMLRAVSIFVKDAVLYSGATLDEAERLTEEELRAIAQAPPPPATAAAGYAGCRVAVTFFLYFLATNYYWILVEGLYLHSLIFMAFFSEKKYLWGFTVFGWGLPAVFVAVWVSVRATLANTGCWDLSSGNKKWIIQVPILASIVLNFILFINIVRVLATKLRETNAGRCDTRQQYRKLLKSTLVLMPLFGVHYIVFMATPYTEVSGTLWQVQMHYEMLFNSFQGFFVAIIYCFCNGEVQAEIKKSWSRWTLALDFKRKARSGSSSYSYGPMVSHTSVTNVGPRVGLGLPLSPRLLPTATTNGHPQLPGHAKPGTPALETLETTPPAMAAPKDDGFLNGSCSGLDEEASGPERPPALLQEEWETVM
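HEK-293-derived GP2 cells expressing PTHR1 and a GloSensor cAMP reporter, 3,000/well, plated overnight, given luciferin plus IBMX (each 0.5 mM as added) for 1 h at 37 °C, then compound for 1 h at 37 °C. Luminescence was read after 15 min at room temperature.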
Numbers without * were called inactive; [ ] = remark or other dose. An excerpt weighted towards active compounds, which were near 1% of everything screened. Unless noted, the call rests on the fitted dose curve; in most records, active means well fitted curve in the direction sought with a large enough effect; inconclusive means small, poorly fitted or top-dose-only effect, or another doubt; inactive means no such curve, though single readings can be large; an effect the other way counts as inactive or inconclusive.

What do the screens show for `COc1ccc(S(=O)(=O)N2CCOCC2)cc1NC(=O)CSc1nnc2ccccn12`?
RXFP1 agonist: 3.5µM*

Results for Cc1ccc(O)c(NC(=O)CCSc2nc(-c3ccco3)cc(C(F)(F)F)n2)c1 ?
RXFP1 agonist: 1%; RXFP1 antagonist: -33; PTHR1 ag: -2%

How did O=C(Nc1cccc(F)c1)C1CCN(c2nc3ccccc3[nH]2)CC1 do in these assays?
RXFP1 agonist: 7%; RXFP1 antagonist: -22; PTHR1 ag: -24%

What do the screens show for `CC(O)CNCCCOc1ccc(Cl)cc1C(C)(C)C` (centres undefined)?
RXFP1 agonist: -1%; RXFP1 antagonist: -61*; gsp ag: -22%[15.4 µM]; gsp antag: 1%; PTHR1 ag: -11%

How did CC(=O)O[C@@H]1CC2C3CCc4cc(OC(=O)c5ccccc5)ccc4C3CCC2(C)[C@H]1OC(C)=O (some centres undefined) do in these assays?
RXFP1 antagonist: -13

How did O=C(N/N=C/c1ccccc1)c1cc(-c2ccc3c(c2)OCO3)n[nH]1 do in these assays?
RXFP1 agonist: 2%; RXFP1 antagonist: -4; gsp ag: -27%; gsp antag: -20%; PTHR1 ag: -12%

How did COc1ccc(NC(=O)Cc2ccc(Cl)c(Cl)c2)cn1 do in these assays?
RXFP1 agonist: 1%; RXFP1 antagonist: 3; gsp ag: 6%; gsp antag: 2%; PTHR1 ag: -11%

How did O=C(CN1CCN(Cc2ccccc2)CC1)NCc1ccc(Cl)cc1 do in these assays?
RXFP1 agonist: 4%; RXFP1 antagonist: -3; gsp ag: 13%[15.4 µM]; gsp antag: -2%; PTHR1 ag: inactive

What do the screens show for `C[C@@H]1CN([C@@H](C)CO)C(=O)CCCn2nncc2CO[C@@H]1CN(C)C(=O)c1ccc(N2CCN(C)CC2)cc1`?
RXFP1 antagonist: 6; gsp ag: 10µM*; PTHR1 ag: -25%

What do the screens show for `N#C/C(=C1\SCC(c2ccccc2Cl)S1)n1ccnc1` (centres undefined)?
RXFP1 antagonist: 17

Results for CCCCCCCC(=O)[O-].CCCCCCCC(=O)[O-].[Zn+2] ?
RXFP1 antagonist: -19

What do the screens show for `CC(=O)Nc1ccc(N=C(C2=C(O)c3ccccc3C2=O)c2ccccc2)cc1`?
RXFP1 agonist: 0%; RXFP1 antagonist: -12; gsp ag: -29%; gsp antag: 35µM*; PTHR1 ag: -61%

What do the screens show for `Cc1ccc(OCC(=O)N(Cc2ccco2)Cc2ccco2)cc1C`?
RXFP1 agonist: 0%; RXFP1 antagonist: -60*; PTHR1 ag: -9%

How did CC1CCCC(NCC(O)COC(c2ccc(F)cc2)c2ccc(F)cc2)C1C (centres undefined) do in these assays?
RXFP1 agonist: -1%; RXFP1 antagonist: -69*; gsp ag: -16%[15.4 µM]; gsp antag: 11%; PTHR1 ag: inactive

What do the screens show for `O=C(Nc1nnc(C2=COCCO2)o1)c1ccc(Cl)cc1`?
RXFP1 agonist: 0%; RXFP1 antagonist: -4; gsp ag: 2%; gsp antag: 1%; PTHR1 ag: inactive

Results for CC1=NOC(=O)/C1=C\c1ccc(-c2cccc(Cl)c2)o1 ?
RXFP1 agonist: 1%; gsp ag: -9%; gsp antag: -1%; PTHR1 ag: -46%

How did O=C(CCS(=O)(=O)c1nc(-c2cccs2)cc(C(F)(F)F)n1)Nc1ccc(F)c(Cl)c1 do in these assays?
RXFP1 agonist: 0%; RXFP1 antagonist: -60*; PTHR1 ag: -37%

Results for COc1ccc(N2C(=O)CCSC23C(=O)N(Cc2ccc(F)cc2)c2ccccc23)cc1 (centres undefined) ?
RXFP1 agonist: 0%; RXFP1 antagonist: -82*; PTHR1 ag: -21%

Results for COc1ccc(N=C(C)C2=C(O)c3ccccc3C2=O)cc1 ?
RXFP1 agonist: 0%; gsp ag: 7%; gsp antag: -55%; PTHR1 ag: -23%
